Source: PubChem BioAssay (NCI)
This is part of a sample that, as a whole, favours compounds with a hit. Of some 83,000 tested, about 20% had one in any assay.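 96-well plates, one dose, 48 hours. Percent growth reported; active if below 10.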 A number with no mark means an inactive call. Calls of active or inactive are those of the source.

How the values were obtained:
Experiment in all cases: NCI-60 one-dose screen, 48 h (100 = growth as untreated, 0 = no growth, -100 = all killed)
Settings in all cases: 10 µM unless noted
NCI-H23 lung = test system: NCI-H23 lung
NCI-H226 lung = test system: NCI-H226 lung
NCI-H322M lung = test system: NCI-H322M lung
HOP-62 NSCLC = test system: HOP-62 NSCLC
NCI-H460 lung = test system: NCI-H460 lung
HOP-92 NSCLC = test system: HOP-92 NSCLC
NCI-H522 lung = test system: NCI-H522 lung
A549/ATCC NSCLC = test system: A549/ATCC NSCLC
786-0 renal = test system: 786-0 renal
COLO 205 colon = test system: COLO 205 colon
DU-145 prostate = test system: DU-145 prostate
K-562 leukemia = test system: K-562 leukemia
MALME-3M melanoma = test system: MALME-3M melanoma
MDA-MB-231 breast = test system: MDA-MB-231 breast
SF-268 CNS = test system: SF-268 CNS
SF-295 CNS = test system: SF-295 CNS
SF-539 CNS = test system: SF-539 CNS
M14 melanoma = test system: M14 melanoma
UACC-257 melanoma = test system: UACC-257 melanoma
RXF 393 renal = test system: RXF 393 renal

Row | SMILES | growth (NCI-H23 lung) | growth (NCI-H226 lung) | growth (NCI-H322M lung) | growth (HOP-62 NSCLC) | growth (NCI-H460 lung) | growth (HOP-92 NSCLC) | growth (NCI-H522 lung) | growth (A549/ATCC NSCLC) | growth (786-0 renal) | growth (COLO 205 colon) | growth (DU-145 prostate) | growth (K-562 leukemia) | growth (MALME-3M melanoma) | growth (MDA-MB-231 breast) [%] | growth (SF-268 CNS) | growth (SF-295 CNS) | growth (SF-539 CNS) | growth (M14 melanoma) | growth (UACC-257 melanoma) | growth (RXF 393 renal)
1 | COC(=O)C1CCC(NC(=O)c2csc([C@@H](C[C@H](C(C)C)N(C)C(=O)[C@@H](NC(=O)[C@H]3CCCCN3C)C(C)C)OC(C)=O)n2)CC1 (stereo not given in full) | 32% | 17% | 47.8% | 7.46% (active) | 6.14% (active) | 32.2% | -25% (active) | 15.9% | 13% | -71.1% (active) | 9.8% (active) | 10% | 57.8% | 12.1 | 22.6% | 2.5% (active) | -10.1% (active) | 1.47% (active) | – | –
2 | CC1(C)N=C(N)N=C(N)N1c1ccc(CCCCc2ccc(Cl)c(S(=O)(=O)F)c2)c(Cl)c1 | 20.4% | 44.2% | 45.5% | 18.1% | 16.3% | -0.0536% (active) | -14.7% (active) | 15.4% | -20.2% (active) | 36.3% | 35.3% | 9.3% (active) | 17.4% | 52.6 | 18.7% | 18.7% | 14% | 20.7% | 18.3% | –
3 | C=CCc1cc2c(cc1OCC)OCO2 | 95.6% | 99.3% | 114% | 64.7% | 102% | 81.1% | 74.5% | 88.9% | 92.4% | 108% | 108% | 114% | 116% | 110 | 94.8% | 93.6% | 99.1% | 92.9% | 105% | –
4 | O=Cc1cn(Cc2ccc(Cl)cc2)c2ccccc12 | 84.9% | -26.9% (active) | 82.5% | 76.9% | 5.05% (active) | 76.4% | 93.4% | 64.8% | 94.1% | 22% | 95.5% | 40.5% | 96.5% | 96.1 | 89.6% | 46% | 87.4% | 83.8% | 21.8% | –
5 | COC(=O)[C@@H](C)C[C@H](Cc1ccc(F)cc1)NC(=O)c1csc([C@@H](C[C@H](C(C)C)N(C)C(=O)[C@@H](NC(=O)[C@H]2CCCCN2C)C2CC2)OC(C)=O)n1 | 36% | 43.2% | 39.7% | 12.2% | 7% (active) | 46.6% | -15.2% (active) | 20.1% | 13.5% | -73.1% (active) | 13.1% | 9.43% (active) | 55.2% | 13.3 | 30.9% | 2.38% (active) | -4.81% (active) | 1.41% (active) | – | –
6 | COC(=O)C1OC(Oc2ccc(N(CCCl)CCCl)cc2)C(OC(C)=O)C(OC(C)=O)C1OC(C)=O (stereo not given) | 92.9% | 96.7% | 108% | 94.4% | 29.3% | 78% | 67.9% | 75.9% | 75% | 95.3% | 104% | 94.6% | 96.1% | 88.5 | 79.1% | 53.1% | 70.9% | 102% | 79.6% | –
7 | C[C@]12CCc3nc(Nc4ccccc4F)sc3C1=CC[C@@H]1[C@@H]2CC[C@]2(C)C(=O)CC[C@@H]12 | 77.7% | 85.9% | 86.5% | 87.2% | 60.3% | 116% | 79.1% | 76.7% | 38.5% | 75.7% | 28.4% | 21.7% | 75.7% | 92.5 | 78.8% | 51% | 41.4% | 75.1% | 90.7% | –
8 | O=C(Nc1ccc([As]=[As]c2ccc(NC(=O)c3ccccc3)cc2)cc1)c1ccccc1 (stereo not given) | -71.3% (active) | -85.5% (active) | -76.8% (active) | -96.7% (active) | -30.5% (active) | -93.1% (active) | -75.9% (active) | -63.2% (active) | -94.3% (active) | -83.4% (active) | -96% (active) | -16.8% (active) | -80.5% (active) | – | -91.4% (active) | -52.7% (active) | -90.9% (active) | -89% (active) | -87% (active) | -97.8% (active)
